A selection: hits, their analogues and other compounds. The true share with any hit is near 11%.
HPGD block: blocks human HPGD enzyme activity | P15428 | purified HPGD, NADH fluorescence kinetic, PGE2 substrate | Potency, µM, for the others: top-dose activity change, negative = inhibition, hits mostly inhibitors | 4.3% of 150,000 active | AID 894; note: potency is the fitted concentration of half-maximal effect
Target sequence (P15428 whole entry, looked up): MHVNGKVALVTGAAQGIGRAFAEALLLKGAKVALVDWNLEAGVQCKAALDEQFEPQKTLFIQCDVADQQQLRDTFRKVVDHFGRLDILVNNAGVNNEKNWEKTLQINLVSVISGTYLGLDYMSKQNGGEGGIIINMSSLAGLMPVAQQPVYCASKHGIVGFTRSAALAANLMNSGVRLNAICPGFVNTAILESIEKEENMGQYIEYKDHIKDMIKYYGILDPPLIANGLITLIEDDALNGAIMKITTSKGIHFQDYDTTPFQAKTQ
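20 nM HPGD preincubated 15 min at room temperature with compound in 50 mM Tris-HCl pH 8, 0.01% Tween 20. Started with 1 mM NAD+ and 30 uM prostaglandin E2; NADH fluorescence (360/450 nm) read 5 times over 30-s intervals, last minus first.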
IMPase inh: cell-permeable inhibitors of inositol monophosphatase (IMPase) | AID 901 | 120,000 tested, under 10 active | P97697 | inhibition (IP1 accumulation), % at 46.1 µM | CHO-M1 cells, IP1 accumulation, HTRF TR-FRET ratio; active = well fitted curve in the direction sought with a large enough effect in the signal ratio, not every such curve was filed as active; inconclusive = small, poorly fitted or top-dose-only effect, or a change in a side signal; inactive = no such curve, though single readings can be large or run the other way; the % refers to the signal ratio;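 note: cells stimulated with carbachol in lithium chloride buffer; plate controls were DMSO basal wells for no effect and reference inhibitor wells for full effect; higher means more IMPase inhibition seen as more IP1 and lower FRET ratio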
Target sequence (P97697 whole entry, looked up): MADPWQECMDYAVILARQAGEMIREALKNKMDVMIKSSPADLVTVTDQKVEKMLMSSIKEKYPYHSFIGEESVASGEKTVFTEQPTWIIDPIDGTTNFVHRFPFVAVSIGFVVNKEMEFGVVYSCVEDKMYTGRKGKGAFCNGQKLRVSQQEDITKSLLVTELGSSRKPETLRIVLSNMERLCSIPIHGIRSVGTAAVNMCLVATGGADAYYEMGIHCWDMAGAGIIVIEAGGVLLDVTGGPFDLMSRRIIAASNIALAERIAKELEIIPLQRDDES
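Cellular IMPase inhibition is scored as a rise in cytosolic IP1, detected by competitive TR-FRET between d2-labelled IP1 and a europium anti-IP1 antibody. M1-expressing CHO cells were stimulated with carbachol for 30 min at 37C, with lithium (50 mM LiCl) present in the buffer.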
PNC inhibitor: perinucleolar compartment assembly inhibition. AID 2417. activity change (PNC), negative = inhibition, % at 10 µM. 3.1% of 140,000 active. PC3M PTB-GFP, PNC prevalence imaging, 16 h; hits give low values;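 active = readout at or below -70, meaning at least 70% loss of cells showing the perinucleolar compartment, a nuclear body marking cancer cells; inconclusive = readout between -30 and a set limit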;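 note: plate controls were DMSO wells for no effect and camptothecin positive control wells for full effect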
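Compounds are pinned in duplicate onto adhered PC3M cells stably expressing GFP-tagged PTB and incubated 16 h at 37 C. Cells are then fixed, nuclei stained with Hoechst, and PNC-positive cells counted.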
ALDH1A1 block: inhibitors of human aldehyde dehydrogenase 1A1 | P00352 | Purified ALDH1A1, NADH fluorescence, propionaldehyde substrate | Potency, µM (top dose mostly 75.3 µM), for inactives: at the highest dose activity, negative = inhibition, most hits filed as inhibitors | 7.3% of 220,000 active | AID 1030;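 note: potency is the fitted concentration of half-maximal effect; plate controls were no enzyme wells and a reference inhibitor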
IMPase Li inh: cell-permeable IMPase inhibitors with lithium potentiation; CHO-M1 cells, IP1 TR-FRET (IP-One), carbachol + lithium; Potency, µM (titrated, usually from 59.4 µM), for the others: at the highest dose activity, negative = IMPase inhibition, most hits filed as inhibitors; 0.35% of 210,000 active; AID 1457; active = well fitted inhibition curve with a large enough effect; inconclusive = small, poorly fitted or top-dose-only effect; inactive = no such curve, though single readings can be large or run the other way;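 note: IP1 builds up when IMPase is blocked and the TR-FRET signal falls; potency is the fitted concentration of half-maximal effect; plate controls were basal vehicle for no effect and high inhibitor control for full effect; nearly all actives have a fitted effect of over 50% in size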
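Test compounds were applied to CHO-M1 cells previously cultured for 16–30 h at 2000 per well. A small lithium amount accompanied them; after 30 min at 37C, IP1 was quantified by TR-FRET.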
* = called active by the depositor; ? = inconclusive; . = no result shown; [ ] = another dose, or the depositor's remark. Unless noted, calls come from the whole dose curve; as a rule, active = well fitted inhibition curve with a large enough effect (not every such curve was filed as active); inconclusive = small, poorly fitted or top-dose-only effect, or another doubt; inactive = no such curve, though single readings can be large or run the other way. Unless noted, % is set by controls: 0 for no effect and ±100 for the full control effect.

SMILES | HPGD block | IMPase inh | PNC inhibitor | ALDH1A1 block | IMPase Li inh
CCOc1ccccc1N(CC(=O)N1CCOCC1)S(=O)(=O)c1ccc(SC)cc1 | 2% | 1 | -8 | 8.9µM* | 7%[38.3 µM]
CCOC(=O)C1(C)C=C(Nc2ccc(C)cc2)C(=O)N1c1ccccc1 (configuration not stated) | . | 0 | . | . | .
O=C(Oc1ccccc1)N1CCC[C@@]2(CCN(c3ncccn3)C2)C1 | -11% | . | . | ? | 7%
COc1ccc(NC(=O)/C(Cl)=C(/Cl)S(=O)Cc2ccc(Cl)cc2)cn1 (configuration not stated) | . | . | . | 0.35µM* | 29%
O=C(N/N=C1\CC2CC=CC12)c1ccc(COc2ccccc2)cc1 (configuration not stated) | 22µM* | . | 35 | -4% | 13%
O=C(O)c1ccc(CSc2nnc(-c3cccnc3)n2-c2ccc(Br)cc2)cc1 | . | . | . | 0% | -4%
CC1C/C(=C/c2ccco2)C(=O)/C(=C/c2ccco2)C1 (configuration not stated) | -17% | . | 10 | 14µM* | 11%
CC(=O)c1cccc(NC(=S)NC(=O)c2ccccc2Br)c1 | -28% | . | 42 | ? | -2%
C/C(=N\NC(=O)c1ccc(-c2ccccc2)cc1)c1cccc(N)c1 | . | . | . | 22µM* | 5%
CC1=CS(=O)(=O)CC1Sc1ncn[nH]1 (configuration not stated) | -20% | -1 | -100* | -1% | 3%
COc1ccc(CC(=O)Nc2sc3c(c2C(=O)Nc2cccc(Cl)c2)CCCCC3)cc1 | . | -7 | . | . | .
COc1ccc2c(C=O)c[nH]c2c1 | -12% | . | ? | 6.3µM* | 9%
CCOc1cc(S(=O)(=O)Nc2ccc(Cl)cn2)ccc1F | -8% | 1 | -27 | 2% | 4%[38.3 µM]
CS(=O)(=O)c1ccc(C(O)C(CO)NC(=O)C(Cl)Cl)cc1 (configuration not stated) | -11% | . | . | 2% | 12%
Cc1n[nH]c(C)c1Sc1ccccc1[N+](=O)[O-] | . | . | . | -4% | -9%
COc1ccc(CCN2C(=O)CC(Sc3ncccc3C(=O)O)C2=O)cc1OC (configuration not stated) | -12% | 0 | ? | 3.5µM* | 26%[38.3 µM]
CN(C)c1nc(N(C)C)nc(N(C#N)CN2C(=O)c3ccccc3C2=O)n1 | -6% | -3 | 23 | 16% | 5%
Cc1cccc(/C=N\NC(=O)c2ccccc2-n2cccc2)c1 | . | . | . | -6% | 3%
O=C(O)CN(CCN(CC(=O)O)CC(=O)O)CC(=O)O.[Cu] | 1% | . | . | -2%[13.5 µM] | -3%
C(=N/n1c2ccccc2c2ccccc21)/c1ccco1 | -14% | 6 | ? | 10µM* | 38%[38.3 µM]
COC(=O)c1ccc(C2NC(=O)c3c(sc(C)c3C)N2)cc1 (configuration not stated) | . | . | . | 24µM* | .
Cc1onc(-c2ccccc2)c1C(=O)NC(=S)Nc1sc2c(c1C#N)CCCC2 | ? | . | 24 | 0.5µM* | -11%
O=C1C2C3C=CC(C3=C3CCCCC3)C2C(=O)N1c1ccccc1 (configuration not stated) | -2% | -7 | 20 | 10µM* | 28%[38.3 µM]
Cc1ccc(S(=O)(=O)Nc2ccc(O)c(Sc3ncn[nH]3)c2)cc1 | . | . | . | ? | -2%
C=CCn1c(SCC(=O)NC2CCCC2)nc2scc(-c3ccco3)c2c1=O | ? | 6 | 40 | 7.9µM* | 32%[38.3 µM]
SMILES | HPGD block | IMPase inh | PNC inhibitor | ALDH1A1 block | IMPase Li inh
Cc1ccc(NC(=O)COC(=O)CC2CCCC2)cc1Cl | . | . | . | 22µM* | 0%
CC(=O)Nc1ccc(-c2cc(NC(C)=O)n(-c3ccccc3)n2)cc1 | . | 4 | 4 | 5% | .
Cc1cc(=O)oc2cc(OCC(=O)N3CCOCC3)ccc12 | ? | -4 | -100* | ? | 3%
C[C@H]1/C=C\CC(=O)NCc2cccc(c2)CNC(=O)N[C@H]1c1ccccc1 | -2% | . | . | 9% | 7%
CC1(C)CC(=O)C2=C(C1)NC(SCC(=O)Nc1ccccc1)=C(C#N)C2c1ccco1 (configuration not stated) | -8% | -1 | -23 | 13µM* | 5%[38.3 µM]
CN(Cc1ccco1)c1nc(-c2ccccc2C(F)(F)F)nc2ccccc12 | . | . | . | 4% | 18%
CCN(CC)c1ccc(C=Nc2cc(C)cc(C)c2)c(O)c1 | -23% | . | -23 | 14µM* | -4%
O=C(Nc1nc(-c2cccs2)c(-c2cccs2)s1)C1CCCC1 | ? | -2 | -3 | ? | 17%
COc1ccc(CCNC(=O)CSc2ccc3ccccc3c2)cc1OC | . | ? | 16 | -2% | .
CN(CCCNS(=O)(=O)c1cccc2cccnc12)Cc1ccccc1 | -12% | 4 | -8 | 14µM* | 6%[38.3 µM]
CCOC(=O)c1ccc(-n2c(CCC(=O)O)ccc2-c2ccccc2)cc1O | . | 4 | . | . | .
CN(C(=O)COc1ccccc1C(=O)NCCc1ccccc1)c1ccccc1 | 0% | . | -100* | -2% | 4%
Cc1cc(O)c(C(C)C)cc1CN1CCCCC1 | -3% | . | . | -2%[13.5 µM] | -3%
Cc1ccc2cc(CN(Cc3ccc(F)cc3)Cc3nnnn3C3CCCC3)c(=O)[nH]c2c1 | -26% | 10 | ? | 14µM* | 33%[38.3 µM]
CCCNC(=O)c1ccc2c(c1)ncn2-c1ccccc1OC | 18µM* | -4 | ? | 2% | -7%[38.3 µM]
O=C(NCC(=O)N(Cc1ccccc1)C(C(=O)NC1CCCC1)c1ccncc1)c1ccco1 (configuration not stated) | -13% | 3 | -16 | ? | 0%
CCOC(=O)Cc1csc(NC(=O)c2cc3c(s2)CCCC3)n1 | -8% | 2 | 5 | ? | -7%[38.3 µM]
Cc1ccc(N(NC(=O)C(O)(c2ccccc2)c2ccccc2)C(=O)CCl)cc1 | 11µM* | . | 30 | ? | 10%
c1ccc(-c2nccc(-c3ccco3)n2)nc1 | . | . | . | ? | 0%
O=C(CSc1nc2nc3c(cc2c(=O)n1-c1ccccc1)CCCC3)Nc1ccccc1 | -24% | 4 | 28 | ? | 5%
CCN1C(=O)C(CC(=O)Nc2ccc(Br)cc2)N(CCCc2ccccc2)C1=S (configuration not stated) | -5% | 4 | 55 | 13µM* | 29%[38.3 µM]
Cc1nc([N+](=O)[O-])c(Br)n1CC(=O)c1cccc([N+](=O)[O-])c1 | . | . | . | 25µM* | 19%
CC(=O)NCCNc1ncnc2ccc(-c3cccc(NS(C)(=O)=O)c3)cc12 | . | . | . | -15% | ?
CCOC(=O)c1[nH]cnc1C(=O)Nc1ccccn1 | . | ? | 28 | 0.25µM* | .
O=C(COc1ccc2ccccc2c1Br)NNC(=O)Nc1ccccc1 | -14% | -18 | 36 | -30% | 11µM*
CC1Cc2ccccc2N1C(=O)COC(=O)CNC(=O)c1ccc(Br)o1 (configuration not stated) | -12% | 7 | 36 | 28µM* | 22%[38.3 µM]
Nc1nnc(CC(c2ccccc2)c2ccccc2)s1 | 22µM* | 0 | ? | 1% | 2%[38.3 µM]
CCCS(=O)(=O)N1CCC(C(=O)NC2CCCCC2C)CC1 (configuration not stated) | . | 2 | 15 | 10µM* | .
Cn1c(CCNC(=O)OC(C)(C)C)n[nH]c1=S | -7% | 6 | -11 | -13% | -4%[38.3 µM]

Source: PubChem BioAssay
